Measured values from PubChem BioAssay (EPA / NIEHS).
Inconclusive results are not listed. Activity calls are given as the source filed them. Rule for the calls: active = hit-call score of the fitted dose curve at least 0.9, where 1 is the maximum; inconclusive = response in the unintended direction; inactive = score below 0.9.

Assay: ACEA_AR_antagonist_AUC_viability: ACEA Biosciences xCELLigence Real-Time Cell Analysis on Androgen Receptor Antagonism for Viability (AID 2283776);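 note: area under impedance growth curve at 80 h after dosing as viability; hits lower the growth signal relative to DMSO meaning cytotoxicity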
Protocol: ACEA_AR_antagonist is a cell-based, single-readout assay that uses 22Rv1, a human prostate cancer cell line, with measurements taken at 80 hours after chemical dosing in a 384-well plate, although TO5 and TO6 (mc0.srcf) used a 96-well plate. Differences in plate size can be ignored given data normalization.ACEA_AR_80hr is one of two assay component(s) measured or calculated from the […] assay. It is designed to make measurements of real-time cell-growth kinetics, a form of growth reporter, as detected with electrical impedance signals by Real-Time Cell Electrode Sensor (RT-CES) technology.Data from the assay component ACEA_AR_antagonist_AUC_viability was analyzed in the positive analysis fitting direction relative to DMSO as the negative control and baseline of activity. Using a type of growth reporter, loss-of-signal activity can be used to understand changes in the viability. Furthermore, this assay endpoint can be referred to as a secondary readout, because this assay has produced multiple assay endpoints where this one serves a viability function. To generalize the intended target to other relatable targets, this assay endpoint is annotated to the cell cycle intended target family, where the subfamily is cytotoxicity.
The xCELLigence system Multi-E-Plate stations were used to measure the time-dependent response to chemicals. Each compound was tested in an eight-point, 1:4 serial dilution series starting at a maximum final concentration of 100 uM. A maximum starting concentration of 0.5% DMSO was present in the 100 uM chemical samples and was diluted along with the test article dilution series. The screen was performed in biological duplicate using two separate, 96-well, E-Plates 96 for each dilution series (n = 2). Positive controls (MG132 and testosterone) and a negative control (assay media) were tested in quadruplicate on each testing plate. Then, 0.5% and 0.125% DMSO were tested in duplicates in each plate to serve as solvent controls for the 2 highest concentrations of testing compounds: 100 uM and 25 uM. Reference compounds were tested with 8 concentrations with 1:5 serial dilutions. All screening was carried out by ACEA Biosciences, Inc. (San Diego, CA). 22Rv1 cells purchased from ATCC were maintained in media supplemented with 10% fetal bovine serum (FBS). Before screening, 22Rv1 cells were preconditioned in assay medium. Cells were then detached and seeded in E-Plates 96 in assay medium. After overnight monitoring of growth once every hour, compounds were added to […] cells and remained in the medium until the end of the experiment. Cellular responses were then recorded once every 5 min for the first 5 h, and once every hour for an additional 100 h.

SMILES	AC50	outcome
CC=Cc1ccc(O)c(OC)c1	19.3 µM (active)	–
COc1ccc(S(=O)(=O)N2C(=O)[C@@](c3ccccc3OC)(N3C[C@H](O)C[C@H]3C(=O)N(C)C)c3cc(Cl)ccc32)c(OC)c1	20.5 µM (active)	–
Cc1nc(C)nc(N2C[C@@H](C)N(c3ccnc([C@@H](C)O)n3)[C@@H](C)C2)n1	–	inactive
Oc1ccc2ccccc2c1N=Nc1ccccc1	–	inactive
NS(=O)(=O)c1cc2c(cc1Cl)NCNS2(=O)=O	–	inactive
Oc1ccc2c(c1)OC[C@@H](N1CCC(O)(c3ccc(F)cc3)CC1)[C@H]2O	–	inactive
CCCCCCC(=O)OCC	–	inactive
CCc1c(C(=O)NN2CCCCC2)nn(-c2ccc(Cl)cc2Cl)c1-c1ccc(Br)cc1	10.8 µM (active)	–
Cc1ccc(C(C)C)c(O)c1	–	inactive
CC(C)(C)c1cc(O)c(C(C)(C)C)cc1O	–	inactive
O=C(OCCCCCOC(=O)c1ccccc1)c1ccccc1	77.9 µM (active)	–
CN1CCCC1=O	–	inactive
c1cc(-c2ccncc2)ccn1	–	inactive
CNCc1cc(F)ccc1Oc1ccc(Cl)c(Cl)c1	67.4 µM (active)	–
CC(=O)OC/C=C(\C)CCC=C(C)C	–	inactive
Cc1cc(NC(=O)C(=O)O)cc(C)c1Oc1ccc(O)c2c1CCC2	–	inactive
COCCOCCOC	–	inactive
Nc1ccccc1N	24.2 µM (active)	–
CC1(C)NC(=O)NC1=O	–	inactive
CCCCCCCC=O	–	inactive

SMILES	AC50	outcome
COC(=O)c1ccc(O)cc1	12.7 µM (active)	–
CC(=O)OCCOCCOCCOC(C)=O	–	inactive
Cc1cccc([N+](=O)[O-])c1C	–	inactive
O=c1[nH]cc(F)c(=O)[nH]1	1.76 µM (active)	–
C=CCc1ccc(O)c(OC)c1	–	inactive
Cc1c(C(=O)O)c(O)cc2c1C(=O)c1c(O)c([C@@H]3O[C@H](CO)[C@@H](O)[C@H](O)[C@H]3O)c(O)c(O)c1C2=O	–	inactive
CCNc1cccc(C)c1	–	inactive
CC(C)c1ccc(C(=O)N=C(N)N)cc1S(C)(=O)=O	–	inactive
CCCCCCCCCCCCCO	–	inactive
NCC1(Cc2noc(=O)[nH]2)CCCCC1	–	inactive
Clc1cc(Cl)c(Cl)cc1Cl	–	inactive
OC[C@@H](O)[C@@H](O)[C@H](O)[C@H](O)CO	–	inactive
C=CCOC(=O)c1ccccc1C(=O)OCC=C	–	inactive
Cc1ccc(C)c(O)c1C	–	inactive
NC(=O)Cn1c(=O)cc(CCN2CCN(c3nccc4sccc34)CC2)c2ccc(F)cc21	12.1 µM (active)	–
CCCCCCCCCCO	–	inactive
Cc1cc(=O)[nH]c(=S)[nH]1	9.94 µM (active)	–
Cc1ccc(N(C)C)cc1	–	inactive
COc1cc(S(=O)(=O)O)c(C)cc1N=Nc1c(O)ccc2cc(S(=O)(=O)O)ccc12	–	inactive
O=C(N[C@@H](Cc1ccccc1)[C@@H](O)C(=O)N1C[C@@H](O)[C@@H](O)C1)c1cc2cc(Cl)ccc2[nH]1	30.9 µM (active)	–
